Compound activity (PubChem BioAssay)
C1s inh – human complement C1s inhibition; P09871; purified C1s, fluorogenic AMC substrate, pooled mixtures; mean inhibition % of two 10-compound mixtures (active compounds read high), % at 5 µM (by protocol); 0.16% of 62,000 active;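 active means inhibition above 20% in each of the two 10-compound mixture wells holding the compound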
Her2 expr inh – inhibitors of human Her2 kinase expression. P04626. SKBR-3 HER2 protein level, AlphaScreen, 18-24 h; active compounds read low. HER2 level % of control, % at 10 µM. 0.69% of 65,000 active;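 active means HER2 level under 5% of the carrier-only control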;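 further: lower value means stronger loss of Her2 protein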
SK-BR-3 tox 24h – SK-BR-3 proliferation inhibitors. SK-BR-3 viability, CellTiter-Glo ATP luminescence, 24 h; active compounds read low. viability, % at 10 µM. 0.47% of 41,000 active. AID 847;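 active means viability at or below the median of all test compounds minus 3 SD, in both replicates if run twice, cut at about 45% in these data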
FXIIa mix inh – factor XIIa (human) inhibition, mixture screen; P00748; purified FXIIa, fluorogenic substrate, pooled mixtures; inhibition, % at 5 µM; 0.2% of 62,000 active; AID 684
Target sequence (P00748 20-372 limits assumed): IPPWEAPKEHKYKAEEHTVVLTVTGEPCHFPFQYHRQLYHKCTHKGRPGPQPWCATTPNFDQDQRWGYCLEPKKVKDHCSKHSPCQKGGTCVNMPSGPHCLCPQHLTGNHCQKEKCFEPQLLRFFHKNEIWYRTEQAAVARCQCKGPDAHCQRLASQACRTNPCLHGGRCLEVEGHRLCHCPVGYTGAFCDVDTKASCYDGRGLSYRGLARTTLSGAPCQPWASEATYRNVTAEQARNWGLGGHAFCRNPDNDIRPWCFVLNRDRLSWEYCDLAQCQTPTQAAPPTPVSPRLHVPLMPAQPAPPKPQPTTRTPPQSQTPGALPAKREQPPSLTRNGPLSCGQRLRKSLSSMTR
Target sequence (P00748 373-615 limits assumed): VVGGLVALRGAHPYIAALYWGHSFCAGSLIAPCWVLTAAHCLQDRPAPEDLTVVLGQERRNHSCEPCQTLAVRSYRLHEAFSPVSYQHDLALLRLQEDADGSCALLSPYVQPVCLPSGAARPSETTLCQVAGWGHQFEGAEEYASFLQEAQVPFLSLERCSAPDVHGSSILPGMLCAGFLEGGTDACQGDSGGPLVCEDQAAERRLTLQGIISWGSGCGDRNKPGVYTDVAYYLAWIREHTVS
FXIa inh mix – blocks human factor XIa in pooled compound mixtures; P03951; purified FXIa, fluorogenic substrate; inhibition, % at 5 µM; 0.19% of 62,000 active; AID 680;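 further: each value is inhibition by a whole ten-compound pool holding the compound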
CatG inh – cathepsin G (human) inhibition. purified enzyme, AMC-tetrapeptide fluorescence, pooled mixtures. 0.2% of 62,000 active. inhibition, % at 5 µM (by protocol);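 active means inhibition above 20% in each of the two mixture wells holding the compound; inactive means inhibition of 20% or less in either well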
Numbers stand for hits; n = inactive; x = no result given. In the library only some 1.5% were active in any assay of this set; here they are far more common. Unless noted, no stated cut-off is given here; in the data, active means inhibition above about 20% (passing the limit was not always enough); inactive means the rest.

SMILES | C1s inh | Her2 expr inh | SK-BR-3 tox 24h | FXIIa mix inh | FXIa inh mix | CatG inh
O=C(Cn1nnc(-c2ccc(Cl)cc2)n1)NCC1CCCCC1 | n | n | x | n | n | n
Oc1ccc2ccccc2c1C=NCc1cn2ccsc2n1 | n | -11.0 | x | n | n | n
COc1ccccc1-c1nc(-c2ccncc2)no1 | n | n | n | n | n | n
Cc1cc(C(=O)N2CCN(S(C)(=O)=O)CC2)cs1 | n | n | n | n | n | n
COc1ccc(-c2nnn(CC(=O)c3ccc4c(c3)OCCO4)n2)cc1OC | n | n | x | n | 20.3 | n
COC(=O)C(NC=O)C(O)(Cc1ccccc1)C(F)(F)F (centres undefined) | n | n | x | n | n | n
CN(C)CC1(c2ccccc2)CCCC1 | n | n | 25 | n | n | n
CSc1nsc(SC)c1C(=O)N1CCN(S(=O)(=O)c2ccc(C)cc2)C1C (centres undefined) | n | n | 44.0 | n | n | n
O=C(CNC(=O)c1cccs1)NCCN1CCN(c2ccccc2F)CC1 | n | n | x | n | 20.5 | n
Cc1ccc(NC(=O)N2C(=O)C3(OCCO3)c3ccccc32)cc1 | n | n | n | n | n | n
Cc1ccc(S(=O)(=O)N2CCN(C(=O)N3CCOCC3)C2C)cc1 (centres undefined) | n | -30.0 | n | n | n | n
CCC(=O)Nc1ccc(NC(=O)CSc2nnnn2C(C)C)cc1 | n | n | n | n | 27 | n
N=c1c2c(-c3ccccc3)c(-c3ccccc3)n(Cc3ccco3)c2ncn1Cc1ccco1 | n | 4.4 | x | n | n | n
O=C(CCCc1ccccc1)NCc1cn2ccsc2n1 | n | n | x | n | n | n
CCc1ccc(NC(=O)N(CCN2CCOCC2)C2CCN(C(C)=O)CC2)cc1 | n | -27.2 | x | n | n | n
Cc1cc(NS(=O)(=O)c2ccc(NC(=O)COc3ccccc3C(C)C)cc2)no1 | 25.3 | n | x | n | n | n
CC(=O)Nc1cccc(-c2nc3ccccc3c(=O)o2)c1 | n | n | n | n | n | 65
Cn1c(=O)c2c(nc(Sc3n[nH]c(N)n3)n2Cc2ccccc2Cl)n(C)c1=O | n | n | n | n | n | n
COc1ccc(N=C(C)C2=C(O)COC2=O)cc1 | n | n | n | n | n | n
Nc1ccc2ncccc2c1N | x | -18.6 | n | x | x | x
CC(=O)Nc1nc(CC(=O)c2ccccc2)cs1 | n | n | x | n | 35.9 | n
COc1ccc(C(=O)Nc2c(N)nc(SCC(=O)N3CCCCCC3)[nH]c2=O)cc1OC | n | n | x | n | n | n
CCCCC(C(=O)O)C(C)CC(=O)Nc1cccc(C(=O)O)c1 (centres undefined) | x | -21.9 | n | x | x | x
COc1ccc2oc(=O)c(-c3nnc(NCc4ccco4)s3)cc2c1 | n | -11 | x | n | n | n
CN/C=C1\C(=O)C(C)(C)Oc2ccc3ccc(=O)oc3c21 | 23.1 | n | n | n | n | n
SMILES | C1s inh | Her2 expr inh | SK-BR-3 tox 24h | FXIIa mix inh | FXIa inh mix | CatG inh
CCC(CCC(=O)Nc1cccc(C(=O)O)c1)C(=O)O (centres undefined) | n | n | n | n | n | n
CCN(CCNC(=O)C1CCN(Cc2nc(-c3cccc(Cl)c3)oc2C)CC1)c1ccccc1 | n | -13 | x | n | n | n
Cc1cc(=O)oc(C)c1C(=O)NCCCN1CCN(c2ccccc2F)CC1 | n | n | x | n | 37.1 | n
Cc1ccc(C)c(N(CC(=O)NC2CCCC2)C(=O)CCCC(=O)Nc2ccccn2)c1 | n | n | n | n | n | n
CC(=O)NC(C)C12CC3CC(CC(C(=O)O)(C3)C1)C2 (centres undefined) | n | n | n | n | n | n
COc1ccc(S(=O)(=O)NCCc2csc(C)n2)cc1C | n | n | n | n | n | n
Cc1cc(NC(=O)c2noc3c2CCCC3)nn1Cc1ccc(Cl)cc1 | n | n | n | n | n | n
CCC(=O)N1c2ccc(S(=O)(=O)CCC(=O)N3CCn4c3nc3ccccc34)cc2CC1C (centres undefined) | n | -15 | x | n | n | n
CCOC(=O)C1=C(C)N(C)C(C)=C(C(=O)OCC)C1c1ccccn1 | n | n | n | n | n | n
CCCCS(=O)(=O)/C=C\C=C/S(=O)(=O)CCCC | n | -17.3 | 38.0 | n | n | n
CCCC(=O)N1CCN(c2ccc(NC(=O)c3cc4ccccc4o3)cc2Cl)CC1 | n | -9.9 | 6.2 | n | n | n
COc1ccc(Cl)cc1C(=O)Nc1ccccc1N1CCN(C)CC1 | n | -17.8 | n | n | n | n
Cn1c(=O)c2c(nc(CN3CCN(c4ccccc4)CC3)n2Cc2c(F)cccc2Cl)n(C)c1=O | n | n | n | n | n | n
CCC(=O)Nc1cccc(-c2nc3ccccc3c(=O)o2)c1 | 37 | n | n | n | n | 59
COc1c(Cl)cc(Cl)cc1C(=O)Nc1ccccc1N1CCN(C(C)=O)CC1 | n | n | n | n | n | n
O=C(CSc1nnc(-c2cccs2)o1)OCc1ccccc1 | n | n | 42.5 | n | n | n
CCNC(=O)c1nc[nH]c1C(=O)NCC | n | -21.8 | n | n | n | n
CCOC(=O)c1cccc(NC(=O)CNC(=O)C2CCCCC2)c1 | n | n | n | n | n | n
Cc1ccccc1-c1nc(CN2CCC(C(=O)NCCC3=CCCCC3)CC2)c(C)o1 | n | -16 | x | n | n | n
CCC(CC)C(=O)Nc1cccc(-c2nc3ccccc3o2)c1 | n | n | n | n | n | n
COc1ccc(C2CC(c3ccc(Br)cc3)Nc3nc(N)nn32)cc1 (centres undefined) | n | n | n | n | n | n
CCc1ccc(-c2nc(CN3CCC(C(=O)N4CCN(c5ccccc5)CC4)CC3)c(C)o2)cc1 | n | -15 | x | n | n | n
Cc1noc(C)c1CSCC(=O)OCC(=O)NC1CCCCC1 | n | n | 32.4 | n | n | n
O=C(Nc1ccccc1O)c1cc(S(=O)(=O)N2CCOCC2)c(Cl)cc1Cl | n | n | x | n | n | n
CCn1c(=O)c(C(C)=O)nc2ccccc21 | 21.7 | n | n | n | n | n
SMILES | C1s inh | Her2 expr inh | SK-BR-3 tox 24h | FXIIa mix inh | FXIa inh mix | CatG inh
CC(=NC1CCCCC1)C1=C(O)c2ccccc2C1=O | x | n | x | x | x | x
O=S(=O)(c1ccccc1)c1ccccc1/C=N\O | n | n | n | 25 | n | n
CCOC(=O)N1CCN(S(=O)(=O)c2ccc(C)cc2)C1c1ccccc1 (centres undefined) | n | n | n | n | n | n
Cc1cc(-c2cc(N)n(-c3ccccc3)n2)c(C)n1C1CCCC1 | n | n | 43 | n | n | n
CCOc1ccc(CSC(CC(=O)O)C(=O)O)cc1 (centres undefined) | n | n | n | n | n | n
COc1ccc(C(=O)n2ccc(C)n2)cc1Br | n | n | n | n | n | 20.7
CN1CCN(CCCNc2nc3ccccc3c3nc(-c4ccccc4)nn23)CC1 | n | -10.4 | x | n | n | n
O=C(NCCCn1ccnc1)c1cc(S(=O)(=O)N2CCOCC2)c(Cl)cc1Cl | n | -32 | n | n | n | n
COC(=O)COc1ccc(S(=O)(=O)Nc2ccc3c(c2)OCO3)cc1 | n | -11 | n | n | n | n
CCOC(=O)CNC(=O)CSc1ncnc2c1cnn2Cc1ccccc1 | n | -18.1 | n | n | n | n
CCOC(=O)c1c(C)oc2c1c(/C=N/c1ccccn1)c(O)c1ccccc12 | n | n | n | 69.1 | n | n
